# Test results from PubChem BioAssay (NCATS).
# A number with no mark means an inactive call. Results filed as inconclusive are left out. Entries that show only a call come without a potency. Active and inactive are the calls of the source. Unless noted, the call rests on the fitted dose curve; in most records, active means well fitted curve in the direction sought with a large enough effect; inconclusive means small, poorly fitted or top-dose-only effect, or another doubt; inactive means no such curve, though single readings can be large; an effect the other way counts as inactive or inconclusive.
# Columns and labels:
# [1] = target: Cytochrome P450 1A2 (Homo sapiens) (UniProt P05177); assay: p450-cyp1a2 (AID 410; calls by dose curve; further: potency means the concentration at half of the fitted maximal effect)
# Sequence of Cytochrome P450 1A2 (Homo sapiens) (P05177 whole entry, looked up): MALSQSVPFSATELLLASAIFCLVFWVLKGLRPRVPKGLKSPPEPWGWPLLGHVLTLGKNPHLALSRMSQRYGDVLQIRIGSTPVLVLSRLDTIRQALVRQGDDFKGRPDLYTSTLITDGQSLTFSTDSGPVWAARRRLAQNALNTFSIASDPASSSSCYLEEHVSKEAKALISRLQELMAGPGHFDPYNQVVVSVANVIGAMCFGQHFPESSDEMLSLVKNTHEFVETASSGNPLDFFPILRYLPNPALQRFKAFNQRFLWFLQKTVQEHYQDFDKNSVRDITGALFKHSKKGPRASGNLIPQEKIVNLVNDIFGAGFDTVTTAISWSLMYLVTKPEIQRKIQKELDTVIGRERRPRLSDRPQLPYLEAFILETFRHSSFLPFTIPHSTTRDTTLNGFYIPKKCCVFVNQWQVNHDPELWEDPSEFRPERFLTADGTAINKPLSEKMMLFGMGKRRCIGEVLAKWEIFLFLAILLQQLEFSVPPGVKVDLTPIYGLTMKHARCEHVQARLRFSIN
# Outline: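 20nM CYP1A2, 100uM Luciferin-ME (=Km), 100mM KPO4; cpd 10 min RT; +NADPH regen, 60 min RT; stop/detect 20 min; luminescence. Normalized to furafylline 57 uM = full inhibition.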
# [2] = NFAT Signaling Pathway (AID 444; active means well fitted curve in either direction with a large enough effect, not every such curve was filed as active;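 further: carbachol stimulus at about its EC50 of 1 µM final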); details: Jurkat NFAT-bla M1, carbachol, beta-lactamase ratio, 5 h; at 7.69 µM (top of the series) unless noted
# Outline: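 Jurkat cells carrying an NFAT-driven β-lactamase reporter and co-transfected muscarinic M1 receptor were treated with compound plus carbachol (1 uM final, an EC50 level) for 5 h at 37 °C. CCF4 loading followed for 1 h at RT; 460/530 nm ratio gave %activity.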
# [3] = Stat Signaling Pathway (AID 446; active means well fitted curve in either direction with a large enough effect, not every such curve was filed as active;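 further: ME-180 cervical cancer cells given 40 pM IL-6 alongside compound; SIE-controlled beta-lactamase reporter measured as 460/530 nm FRET emission ratio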)
# Outline: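 FRET read-out (405 nm excitation, 460/530 nm emission) of a beta-lactamase reporter under a STAT-inducible element in ME-180 cervical carcinoma cells. Cells with compound receive 40 pM IL-6 for 5 h. Values are normalised to AC90 stimulation and AC90 JAK-inhibitor controls.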
# [4] = target: Glucocorticoid receptor (Homo sapiens) (UniProt P04150); assay: GR-GFP Redistribution (AID 450;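 active means compounds whose dose series gives a full or clear partial fitted curve of increased nuclear translocation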; further: potency means the concentration at half of the fitted maximal effect); details: U2OS GR-GFP nuclear translocation, laser cytometry, 2 h
# Sequence of Glucocorticoid receptor (Homo sapiens) (P04150 whole entry, looked up, the tested form may be a part): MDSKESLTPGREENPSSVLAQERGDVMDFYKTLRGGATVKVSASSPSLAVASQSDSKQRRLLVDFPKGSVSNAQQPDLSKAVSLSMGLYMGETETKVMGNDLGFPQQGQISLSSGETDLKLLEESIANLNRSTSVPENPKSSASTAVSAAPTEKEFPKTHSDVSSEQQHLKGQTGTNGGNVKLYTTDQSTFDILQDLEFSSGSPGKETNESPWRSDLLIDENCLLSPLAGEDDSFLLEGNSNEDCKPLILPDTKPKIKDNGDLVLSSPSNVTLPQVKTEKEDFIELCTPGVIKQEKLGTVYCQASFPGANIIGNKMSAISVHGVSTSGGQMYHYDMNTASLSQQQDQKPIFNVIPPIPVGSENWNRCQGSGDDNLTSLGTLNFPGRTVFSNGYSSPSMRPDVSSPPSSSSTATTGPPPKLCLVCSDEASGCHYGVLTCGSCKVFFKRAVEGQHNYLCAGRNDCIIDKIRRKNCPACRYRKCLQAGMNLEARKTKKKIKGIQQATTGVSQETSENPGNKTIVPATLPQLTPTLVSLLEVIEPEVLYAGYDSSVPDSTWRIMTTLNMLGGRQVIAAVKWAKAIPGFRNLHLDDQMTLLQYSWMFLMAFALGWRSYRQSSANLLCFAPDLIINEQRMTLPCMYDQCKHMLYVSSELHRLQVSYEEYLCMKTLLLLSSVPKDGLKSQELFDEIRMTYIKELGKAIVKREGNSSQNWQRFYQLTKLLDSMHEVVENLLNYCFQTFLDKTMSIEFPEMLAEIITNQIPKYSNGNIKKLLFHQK
# [5] = target: Glucocorticoid receptor (Homo sapiens) (UniProt P04150); assay: GR-EFC Redistribution (AID 451; calls by dose curve; further: potency means the concentration at half of the fitted maximal effect); details: CHO-K1 GR-EFC translocation, beta-gal luminescence, 2 h
# Outline: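 CHO-K1 cells stably expressing nuclear-localized β-gal enzyme acceptor and GR fused C-terminally to the enzyme donor fragment; ligand-driven nuclear translocation restores β-gal by complementation. Compounds titrated up to 46 uM final, 2 h at 37 °C; luminescence read.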
# [6] = target: Mitogen-activated protein kinase 10 (Mus musculus) (UniProt Q61831); assay: JNK3 AlphaScreen Assay (AID 530; active means well fitted curve in either direction with a large enough effect, not every such curve was filed as active;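 further: kinase came from lysate of stimulated human HepG2 cells; signal reports phosphorylation of biotinylated GST-cJun 1-79 at Ser73 with 10 µM ATP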)
# Outline: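 Biotinylated GST-cJun(1-79) served as substrate for JNK3 in HepG2 lysates stimulated with IL-1beta and TNF-alpha. ATP was 10 uM final, pH 7.6. Ser73 phosphorylation was quantified by AlphaScreen (680 nm excitation).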
# [7] = target: Ubiquitin carboxyl-terminal hydrolase 1 (Homo sapiens) (UniProt O94782); assay: Inhibitors of USP1/UAF1: Pilot qHTS (AID 504865);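 further: rhodamine fluorescence freed from ubiquitin-rhodamine substrate followed over time; top concentration of the series differs between compounds; nearly all actives have a fitted effect of over 35% in size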
# Sequence of Ubiquitin carboxyl-terminal hydrolase 1 (Homo sapiens) (O94782 whole entry, looked up): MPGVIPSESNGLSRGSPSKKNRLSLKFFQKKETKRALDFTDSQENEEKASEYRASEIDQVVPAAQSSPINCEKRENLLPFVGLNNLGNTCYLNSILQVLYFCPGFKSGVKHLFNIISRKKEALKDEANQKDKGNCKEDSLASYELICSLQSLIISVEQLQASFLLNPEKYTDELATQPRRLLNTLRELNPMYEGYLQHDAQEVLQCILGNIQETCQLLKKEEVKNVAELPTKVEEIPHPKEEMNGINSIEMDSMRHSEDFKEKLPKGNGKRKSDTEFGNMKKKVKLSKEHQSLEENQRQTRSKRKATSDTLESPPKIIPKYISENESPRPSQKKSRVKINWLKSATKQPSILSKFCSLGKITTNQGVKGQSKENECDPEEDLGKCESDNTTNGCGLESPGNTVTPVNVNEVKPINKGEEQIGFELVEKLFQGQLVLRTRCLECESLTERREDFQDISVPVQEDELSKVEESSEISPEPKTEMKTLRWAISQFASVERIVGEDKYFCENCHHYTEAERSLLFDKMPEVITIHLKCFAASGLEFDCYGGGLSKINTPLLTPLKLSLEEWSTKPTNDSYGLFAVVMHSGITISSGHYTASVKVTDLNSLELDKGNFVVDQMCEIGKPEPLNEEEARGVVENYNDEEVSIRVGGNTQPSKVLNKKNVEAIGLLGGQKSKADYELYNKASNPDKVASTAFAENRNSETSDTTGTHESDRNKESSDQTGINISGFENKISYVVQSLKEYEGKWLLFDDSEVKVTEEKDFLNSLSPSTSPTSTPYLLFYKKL
# Outline: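 USP1/UAF1 complex at 1 nM preincubated 15 min at room temperature with compound, then Ub-Rho substrate added at 150 nM final. Fluorescence (480/540 nm) read kinetically in 50 mM HEPES pH 7.8, 0.5 mM EDTA, 1 mM TCEP, 0.1 mg/ml BSA, 0.01% Tween-20.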
# [8] = Viability counterscreen for antagonist of constitutive androstane receptor (CAR) against the NCATS DSHEA and TCM libraries (AID 1794837);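 further: compound exposure lasted 24 h before viability reading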
# Outline: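 HepG2-CYP2B6-hCAR cells, 2,500/well, were exposed 24 hr at 37C to substances together with 48 uM CITCO (final). Viability was read as CellTiter-Fluor fluorescence (Ex/Em 405/540 nm) after 1 hr.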
# [9] = Viability counterscreen for agonist of constitutive androstane receptor (CAR) against the NCATS DSHEA and TCM libraries (AID 1794838);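 further: HepG2 cells with CYP2B6 reporter and hCAR plus 0.75 µM PK11195 antagonist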
# Outline: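 HepG2-CYP2B6-hCAR cells (2,500/well) treated 24 h at 37C with compounds plus 0.75 uM PK11195; viability read by CellTiter-Fluor fluorescence, Ex/Em 405/540 nm.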
# [10] = target: Nuclear receptor subfamily 1 group I member 3 (Homo sapiens) (UniProt Q14994); assay: Primary qHTS for agonist of constitutive androstane receptor (CAR) against the NCATS DSHEA and TCM libraries (AID 1794839);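 further: HepG2 cells expressing human CAR with a CYP2B6 reporter plus PK11195 antagonist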
# Sequence of Nuclear receptor subfamily 1 group I member 3 (Homo sapiens) (Q14994 whole entry, looked up): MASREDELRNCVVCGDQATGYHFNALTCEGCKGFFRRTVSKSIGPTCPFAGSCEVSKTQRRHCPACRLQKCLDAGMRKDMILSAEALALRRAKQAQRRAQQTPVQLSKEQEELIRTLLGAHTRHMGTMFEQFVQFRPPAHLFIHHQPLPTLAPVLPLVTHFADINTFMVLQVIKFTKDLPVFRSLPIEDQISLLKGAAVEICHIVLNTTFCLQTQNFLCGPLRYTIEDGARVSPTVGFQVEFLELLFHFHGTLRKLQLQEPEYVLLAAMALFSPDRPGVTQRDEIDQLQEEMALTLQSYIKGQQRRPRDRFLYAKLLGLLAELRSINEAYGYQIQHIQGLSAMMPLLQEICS
# Outline: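 HepG2-CYP2B6-hCAR cells, 2,500/well, attached 5 h, then dosed with 0.75 µM PK11195 (final) for 24 h at 37 °C. Luciferase luminescence read (ONE-Glo); CellTiter-Fluor viability (Ex/Em 405/540 nm) in same wells; CITCO positive control.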
# [11] = HepG2 viability counterscreen (readout 2: ATP content) against the NCATS DSHEA and TCM libraries (AID 1794840)
# Outline: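 HepG2 cells, 1,000/well, attached ~4 h, then exposed ~24 h at 37C to substances. Protease activity read by fluorescence of 25 uM GF-AFC (Ex/Em 380/510 nm) after 30 min; ATP then by CellTiter-Glo luminescence.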
# [12] = target: Cytochrome P450 3A4 (Homo sapiens) (UniProt P08684); assay: qHTS for inhibitors of CYP3A4 against the NCATS DSHEA and TCM libraries (AID 1919971); further: potency means the concentration at half of the fitted maximal effect;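 on activity change, negative = inhibition: inhibition lowers luminescence from luciferin made by CYP3A4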
# Sequence of Cytochrome P450 3A4 (Homo sapiens) (P08684 whole entry, looked up): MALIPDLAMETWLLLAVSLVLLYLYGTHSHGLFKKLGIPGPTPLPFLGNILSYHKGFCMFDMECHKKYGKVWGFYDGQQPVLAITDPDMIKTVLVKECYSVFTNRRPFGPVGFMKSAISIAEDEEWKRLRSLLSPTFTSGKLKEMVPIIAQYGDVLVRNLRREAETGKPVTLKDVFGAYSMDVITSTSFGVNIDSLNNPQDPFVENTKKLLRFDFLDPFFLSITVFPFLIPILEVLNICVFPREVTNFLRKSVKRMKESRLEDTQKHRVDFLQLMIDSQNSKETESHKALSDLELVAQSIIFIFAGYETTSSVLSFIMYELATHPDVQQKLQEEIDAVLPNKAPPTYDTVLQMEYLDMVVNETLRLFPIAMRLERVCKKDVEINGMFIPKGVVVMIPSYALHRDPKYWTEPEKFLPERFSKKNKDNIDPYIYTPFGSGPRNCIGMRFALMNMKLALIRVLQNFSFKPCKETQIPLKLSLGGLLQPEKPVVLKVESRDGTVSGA
# Outline: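 Substances were tested against enzyme with a pro-luciferin substrate; minus-enzyme wells served as background. After NADPH-initiated oxidation (30-45 min, RT), light was generated with P450-Glo reagent.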
# [13] = target: Cytochrome P450 2D6 (Homo sapiens) (UniProt P10635); assay: qHTS for inhibitors of CYP2D6 against the NCATS DSHEA and TCM libraries (AID 1919972)
# Sequence of Cytochrome P450 2D6 (Homo sapiens) (P10635 whole entry, looked up): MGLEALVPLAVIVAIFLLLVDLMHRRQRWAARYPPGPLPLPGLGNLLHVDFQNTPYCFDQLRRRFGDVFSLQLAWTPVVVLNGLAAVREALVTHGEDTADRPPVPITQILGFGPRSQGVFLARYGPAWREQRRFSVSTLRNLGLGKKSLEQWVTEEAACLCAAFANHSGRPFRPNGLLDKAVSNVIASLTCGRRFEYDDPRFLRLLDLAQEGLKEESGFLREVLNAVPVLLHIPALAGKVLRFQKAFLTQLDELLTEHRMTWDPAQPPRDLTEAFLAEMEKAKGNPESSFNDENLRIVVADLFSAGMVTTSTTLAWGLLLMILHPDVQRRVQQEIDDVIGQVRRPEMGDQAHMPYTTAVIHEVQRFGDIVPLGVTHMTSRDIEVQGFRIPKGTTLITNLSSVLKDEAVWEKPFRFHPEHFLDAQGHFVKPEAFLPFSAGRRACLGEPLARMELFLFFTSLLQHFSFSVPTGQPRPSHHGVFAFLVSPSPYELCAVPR
# Outline: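 qHTS, concentration–response format with most substances from 19.5 nM. CYP2D6 + pro-luciferin substrate, 15 min with compound, then 1x NADPH regen, 30–45 min RT dark. Glo detection 30 min, luminescence. Quinidine control.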
# [14] = KB-3-1 P-gp reporter qHTS against the NCATS DSHEA and TCM libraries (AID 1919975)
# Outline: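 Parental KB-3-1 cells, 500 cells/well, in DMEM with 10% FBS, exposed 72 h at 37 C to compounds in concentration-response. Viability read by CellTiter-Glo luminescence after 30 min at room temperature.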
# [15] = target: Cytochrome P450 1A2 (Homo sapiens) (UniProt P05177); assay: qHTS for inhibitors of CYPIA2 against the NCATS DSHEA and TCM libraries (AID 1919976)
# Outline: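 Luminescence read-out: pro-luciferin converted to D-luciferin by CYP1A2, detected with P450-Glo reagent after 30 min RT. Enzyme plus substrate got compounds for 15 min RT; NADPH regeneration solution (final 1x) started a 30-45 min reaction, light-protected.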
# [16] = qHTS Counterscreen for compound interference against the NCATS DSHEA and TCM libraries (AID 1919978); details: firefly luciferase detection reagent interference, luminescence;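 further: compounds preincubated with 1 µM D-luciferin or buffer before detection reagent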
# Outline: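 Firefly luciferase detection reagent was added after compounds (19.5 nM–39.8 uM final) had been incubated 15 min at room temperature with 1 uM D-luciferin or with 100 mM phosphate buffer alone. Luminescence was read after 30 min at room temperature.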
# [17] = Dual reporter qHTS for agonist of Pregnane X Receptor (hPXR) against the NCATS DSHEA and TCM libraries: Fluorescence readout (AID 1920058)
# Outline: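 Fluorescence read-out for cell viability: CellTiter-Fluor, 1 h at 37 °C, Ex/Em 405/540 nm. This followed ~24 h treatment of hPXR-Luc HepG2 cells with substances in agonist mode.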
# [18] = target: Nuclear receptor subfamily 1 group I member 2 (Homo sapiens) (UniProt O75469); assay: Dual reporter qHTS for agonist of Pregnane X Receptor (hPXR) against the NCATS DSHEA and TCM libraries: Luminescence readout (AID 1920059)
# Sequence of Nuclear receptor subfamily 1 group I member 2 (Homo sapiens) (O75469 whole entry, looked up): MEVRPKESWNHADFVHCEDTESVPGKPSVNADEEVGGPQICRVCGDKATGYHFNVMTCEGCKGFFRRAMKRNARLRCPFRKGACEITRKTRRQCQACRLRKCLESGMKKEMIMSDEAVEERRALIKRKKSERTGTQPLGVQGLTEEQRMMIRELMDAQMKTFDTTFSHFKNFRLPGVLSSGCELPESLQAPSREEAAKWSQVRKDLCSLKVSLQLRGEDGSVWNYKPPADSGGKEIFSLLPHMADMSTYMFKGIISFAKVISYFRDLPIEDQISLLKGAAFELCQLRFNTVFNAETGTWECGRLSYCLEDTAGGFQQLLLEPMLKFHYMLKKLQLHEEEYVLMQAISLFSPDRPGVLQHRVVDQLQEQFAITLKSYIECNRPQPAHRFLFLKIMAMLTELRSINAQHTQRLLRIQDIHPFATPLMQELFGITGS
# Outline: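 hPXR-LucHepG2 cells in phenol red-free DMEM with 5% charcoal-stripped FBS, 2000 cells/well, attached 5 h, then exposed 24 h at 37C to compounds; rifampicin as positive agonist control (2.8 nM–92 uM). Luciferase luminescence read.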
# [19] = target: Nuclear receptor subfamily 1 group I member 2 (Homo sapiens) (UniProt O75469); assay: Dual reporter qHTS for antagonist of Pregnane X Receptor (hPXR) against the NCATS DSHEA and TCM libraries: Luminescence Readout (AID 1920060);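 further: HepG2 cells carrying hPXR luciferase reporter stimulated with rifampicin at 2 µM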
# Outline: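 In antagonist mode, 2 uM rifampicin was added to hPXR-Luc HepG2 cells alongside test substances, incubated 24 h at 37 C; luminescence gave reporter activity, and CellTiter-Fluor fluorescence (405/540 nm) gave viability.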
# [20] = target: Lysosomal acid glucosylceramidase (Homo sapiens) (UniProt P04062); assay: Glucocerebrosidase-p2 (AID 348; in the data active means potency below about 10 µM; further: potency means the concentration at half of the fitted maximal effect); details: purified GBA, blue fluorogenic substrate, 40 min
# Sequence of Lysosomal acid glucosylceramidase (Homo sapiens) (P04062 whole entry, looked up): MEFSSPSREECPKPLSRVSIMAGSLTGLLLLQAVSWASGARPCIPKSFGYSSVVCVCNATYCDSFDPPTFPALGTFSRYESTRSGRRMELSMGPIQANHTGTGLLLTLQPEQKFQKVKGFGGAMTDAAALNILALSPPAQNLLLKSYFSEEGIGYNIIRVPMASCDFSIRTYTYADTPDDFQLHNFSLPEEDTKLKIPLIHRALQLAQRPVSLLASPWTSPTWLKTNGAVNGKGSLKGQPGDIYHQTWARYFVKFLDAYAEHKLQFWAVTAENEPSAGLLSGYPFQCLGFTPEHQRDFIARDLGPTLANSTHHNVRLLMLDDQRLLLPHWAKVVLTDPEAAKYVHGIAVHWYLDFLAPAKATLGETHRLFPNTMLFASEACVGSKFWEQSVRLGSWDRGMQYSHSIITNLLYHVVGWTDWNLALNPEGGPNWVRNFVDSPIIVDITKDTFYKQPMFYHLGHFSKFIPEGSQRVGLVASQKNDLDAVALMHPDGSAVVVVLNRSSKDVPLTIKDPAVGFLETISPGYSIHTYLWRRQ
# Outline: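 Normal human glucocerebrosidase (0.2 nM) with blue fluorogenic substrate (80 uM final) in citrate/phosphate pH 5.9 with 10mM sodium taurocholate, 0.01% tween-20; 40 min RT, NaOH/glycine stop; fluorescence Ex 365/Em 440; AC50 from a titration from 0.6 nM upwards.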
smiles,measurement,setting,value
Clc1ccccc1-c1ccc2ncnc(NCCN3CCOCC3)c2c1,Potency,[1],5.01 µM (active)
same,"activity change, negative = inhibition",[2],13.8%
same,outcome,[3],inactive
same,Potency,[4],> 46 µM
same,Potency,[5],> 46 µM
same,Potency,[6],inactive
same,Potency,[7],inactive
CC12CC3(O)OC(O1)C1(COC(=O)c4ccc(O)cc4)C3CC21OC1OC(CO)C(O)C(O)C1O (centres undefined),outcome,[8],inactive
same,outcome,[9],inactive
same,Potency,[10],inactive
same,outcome,[11],inactive
same,Potency,[12],inactive
same,Potency,[13],inactive
same,outcome,[14],inactive
same,Potency,[15],inactive
same,max response,[16],4.47%
same,outcome,[17],inactive
same,Potency,[18],inactive
same,outcome,[19],inactive
O=c1c(-c2ccccc2)nc2cncnc2n1Cc1ccccc1,Potency,[20],> 11.4 µM
same,"activity change, negative = inhibition",[2],-1.09%
same,outcome,[3],inactive
same,Potency,[4],> 9.22 µM
same,Potency,[5],> 46 µM
same,Potency,[6],inactive
same,Potency,[7],inactive
COc1ccc2[nH]cc(CCNc3nc(-c4ccccc4OC)nc4ccccc34)c2c1,Potency,[20],> 11.4 µM
same,Potency,[1],6.31 µM (active)
same,outcome,[3],inactive
same,Potency,[4],> 46 µM
same,Potency,[5],> 46 µM
same,Potency,[6],inactive
same,Potency,[7],inactive
COCCn1c(=O)c(-c2cccc(C#N)c2)nc2cnc(OCc3ccccc3)nc21,Potency,[20],> 11.4 µM
same,Potency,[1],12.6 µM (active)
same,Potency,[5],> 46 µM
same,Potency,[6],inactive
same,Potency,[7],inactive
COc1ccccc1CNc1nc(-c2ccoc2)nc2ccccc12,"activity change, negative = inhibition",[2],-19.8%
same,outcome,[3],inactive
same,Potency,[4],> 46 µM
same,Potency,[6],inactive
same,Potency,[7],inactive
CCCCCCCCCCCCCCCCCCCCCCCCCCCCCCO,"viability change, negative = cytotoxic",[8],-4.15% [at 5 µM]
same,"activity change, negative = cytotoxicity",[9],8.74% [at 5 µM]
same,activation,[10],-23.2% [at 5 µM]
same,"activity change, negative = cytotoxic",[11],-1.11% [at 3.42 µM]
same,"activity change, negative = inhibition",[12],9.22% [at 4.27 µM]
same,"activity change, negative = inhibition",[13],-0.757% [at 4.27 µM]
same,"activity change, negative = inhibition",[14],-11% [at 3.26 µM]
same,"activity change, negative = inhibition",[15],15.7% [at 4.62 µM]
same,max response,[16],-2.33%
same,activation,[17],1.05% [at 5 µM]
same,activation,[18],-7.37% [at 5 µM]
same,"activity change, negative = inhibition",[19],-14.7% [at 5 µM]
C=C/C(C)=C/C/C=C(\C)CCC=C(C)C,outcome,[8],inactive
same,outcome,[9],inactive
same,Potency,[10],inactive
same,outcome,[11],inactive
same,Potency,[12],28.2 µM (active)
same,Potency,[13],inactive
same,outcome,[14],inactive
same,Potency,[15],inactive
same,max response,[16],2.78%
same,outcome,[17],inactive
same,outcome,[19],inactive
C=CC(=C)CCC=C(C)C,Potency,[6],inactive
same,outcome,[8],inactive
same,outcome,[9],inactive
same,Potency,[10],inactive
same,outcome,[11],inactive
same,Potency,[12],inactive
same,Potency,[13],inactive
same,outcome,[14],inactive
same,Potency,[15],inactive
same,max response,[16],1.58%
same,outcome,[17],inactive
same,Potency,[18],inactive
same,outcome,[19],inactive
